# In PubChem BioAssay (EPA / NIEHS):
# Results filed as inconclusive are left out. Calls of active or inactive are those of the source. How the source made its calls: active means hit-call score of the fitted dose curve at least 0.9, where 1 is the maximum; inconclusive means response in the unintended direction; inactive means score below 0.9.
# Read-out: Glyceraldehyde-3-phosphate dehydrogenase (Homo sapiens) (UniProt P04406)
# Test: CLD_GAPDH_48hr: CellzDirect (CLD) Gene Expression Assay for Baseline Control (Glyceraldehyde 3-phosphate dehydrogenase) at 48 hours (AID 2283706);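 further: active means higher GAPDH mRNA than DMSO vehicle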
# Procedure: CLD_48hr is a cell-based, multiplexed-readout assay that uses hepatocyte, a human liver primary cell, with measurements taken at 48 hours after chemical dosing in a 96-well plate.CLD_GAPDH_48hr is one of 16 assay component(s) measured or calculated from the CLD_48hr assay. It is designed to make measurements of mRNA induction, a form of inducible reporter, as detected with chemiluminescence signals by Quantitative Nuclease Protection Assay (qNPA) technology.Data from the assay component CLD_GAPDH_48hr was analyzed at the endpoint, CLD_GAPDH_48hr, in the positive analysis fitting direction relative to DMSO as the negative control and baseline of activity. Using a type of inducible reporter, gain-of-signal activity can be used to understand changes in the reporter gene as they relate to the gene GAPDH. Furthermore, this assay endpoint can be referred to as a secondary readout, because this assay has produced multiple assay endpoints where this one serves a background control function. To generalize the intended target to other relatable targets, this assay endpoint is annotated to the background measurement intended target family, where subfamily is baseline control.
# Human hepatocyte cultures were treated daily for two consecutive days with fresh dosing solutions containing appropriate concentrations of the 320 ToxCast chemicals (chemical identities were blinded to CellzDirect and other ToxCast collaborators), vehicle control (0.2% DMSO), and positive control inducers as summarized in Table 1. Due to the large number of treatment groups and chemicals examined, the ToxCast chemicals were divided into two groups (spanning two independent cultures of hepatocytes from separate donor preparations (Hu778: ToxCast plates 1 and 2; Hu776: ToxCast plates 3 and 4). Each preparation of human hepatocyte cultures was treated with respective vehicle control, medium only control, set of six positive controls/reference chemicals for the five hepatic receptor pathways, and a subset of eight of the ToxCast chemicals (indoxacarb, pyrithiobac-sodium, norflurazon, cyhalofop-butyl, methomyl, thiram, acetochlor, and propiconazole). These replicate data, coupled with internal replicates designed within the blinded ToxCast chemical library, provided additional data to evaluate interindividual differences between hepatocyte preparations and their potential impact on chemical profiles.Cell morphology and integrity were evaluated using phase-contrast microscopy as an indicator of hepatocyte cell health (Tyson & Green, 1987). Cultures for each treatment group (i.e., media, vehicle [0.2% DMSO], positive control inducers [multiple concentrations], and the ToxCast chemicals [multiple concentrations]) were observed and cell morphology was assessed relative to vehicle control cultures at each harvest time point (0, 6, 24, or 48 h). […] Images were evaluated at the conclusion of the study to assess changes in cell integrity and account for the effects of chemical exposure on uncharacteristic changes in concentration-dependent gene expression profiles. The results from these determinations of apparent cytotoxicity were annotated (yes/no) alongside the corresponding qNPA data for reference.At the conclusion of each treatment period, hepatocyte cultures (96-well) were washed with 1 volume of HBSS, lysed by addition of 25 ul ArrayPlate lysis buffer (HTG, Tucson, AZ), and 70 ul/well of Denaturation Oil, denatured by incubation at 95C for 10 min, and frozen at approximately -70C until analysis by nuclease protection assay (qNPA) (Roberts et al., 2007). For qNPA analysis, cell lysates were thawed at 50C for approximately 30 min, qNPA probes were added, and samples were incubated at 95C for 10 min to begin the detection process by denaturing the target RNA, dissociating the duplexes and secondary structure hybridization. At the conclusion of the hybridization period, S1 nuclease reagent was added to each sample to digest all nonprotected nucleotides at 50C for 60-90 min. […]
# Chain of Glyceraldehyde-3-phosphate dehydrogenase (Homo sapiens) (P04406 whole entry, looked up): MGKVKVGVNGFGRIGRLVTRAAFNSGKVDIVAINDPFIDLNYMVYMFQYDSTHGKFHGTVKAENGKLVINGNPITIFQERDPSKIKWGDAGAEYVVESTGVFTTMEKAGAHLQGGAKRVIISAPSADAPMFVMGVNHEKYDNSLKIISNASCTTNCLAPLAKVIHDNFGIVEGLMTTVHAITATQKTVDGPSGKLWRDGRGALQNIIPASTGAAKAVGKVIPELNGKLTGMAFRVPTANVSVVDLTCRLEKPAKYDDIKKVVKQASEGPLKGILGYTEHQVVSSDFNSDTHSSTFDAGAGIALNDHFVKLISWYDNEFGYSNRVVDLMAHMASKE
row,SMILES,outcome
1,O=C(O)c1c(Cl)ccc2cc(Cl)cnc12,inactive
2,CC(C)N1C(=O)c2ccccc2NS1(=O)=O,inactive
3,COCc1cnc(C2=NC(C)(C(C)C)C(=O)N2)c(C(=O)O)c1 (stereo unspecified),inactive
4,C=C(C)CN(CC)c1c([N+](=O)[O-])cc(C(F)(F)F)cc1[N+](=O)[O-],inactive
5,Cc1cnc(C2=NC(C)(C(C)C)C(=O)N2)c(C(=O)O)c1 (stereo unspecified),inactive
6,CN=C=S,inactive
7,CCOP(=O)(OCC)Oc1nc(Cl)c(Cl)cc1Cl,inactive
8,Nc1cnn(-c2ccccc2)c(=O)c1Cl,inactive
9,CS(=O)(=O)c1cc(C(F)(F)F)ccc1C(=O)c1cnoc1C1CC1,inactive
10,COP(=O)(OC)O/C(C)=C/C(=O)N(C)C,inactive
11,CCCN(CC)CC1COC2(CCC(C(C)(C)C)CC2)O1 (stereo unspecified),inactive
12,COc1cc(Cl)c(OC)cc1Cl,inactive
13,Cc1nc(N(C)C)nc(OC(=O)N(C)C)c1C,inactive
14,CC(C)=CC1C(C(=O)OCc2coc(Cc3ccccc3)c2)C1(C)C (stereo unspecified),inactive
15,CC(C)C1(C)N=C(c2ncccc2C(=O)O)NC1=O (stereo unspecified),inactive
16,Clc1cccc(C(Cl)(Cl)Cl)n1,inactive
17,CS(=O)(=O)c1ccc(C(=O)C2C(=O)CCCC2=O)c([N+](=O)[O-])c1,inactive
18,Clc1nc(Cl)nc(Nc2ccccc2Cl)n1,inactive
19,CNC(=O)N(C)c1nnc(C(C)(C)C)s1,inactive
20,COCC(C)N(C(=O)CCl)c1c(C)csc1C (stereo unspecified),inactive
21,COC(=O)NS(=O)(=O)c1ccc(N)cc1,inactive
22,CCCC(=NOCC)C1=C(O)CC(CC(C)SCC)CC1=O (stereo unspecified),inactive
23,Cc1ccc(N=CN(C)C=Nc2ccc(C)cc2C)c(C)c1,inactive
24,CCOc1nc(C(Cl)(Cl)Cl)ns1,inactive
25,C=CCOC(=O)C(C)(C)OC(=O)c1cc(-n2c(=O)cc(C(F)(F)F)n(C)c2=O)ccc1Cl,inactive
26,CC1(C)CON(Cc2ccccc2Cl)C1=O,inactive
